From PubChem BioAssay (NCI)
About 83,000 compounds went through this panel and 20% of them were active in at least one assay; those are over-represented in the sample as a whole.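 Assay: single dose, 48 h. Readout: percent growth (0 = no net growth; negative = cell death). Active: <10.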 Unmarked numbers belong to inactive results. Activity calls are given as the source filed them.

Key:
Assay in all cases: NCI-60 one-dose screen, 48 h (100 = growth as untreated, 0 = no growth, -100 = all killed)
Conditions in all cases: 10 µM unless noted
SK-MEL-2 melanoma = system: SK-MEL-2 melanoma
EKVX NSCLC = system: EKVX NSCLC
SN12C renal = system: SN12C renal
UO-31 renal = system: UO-31 renal
ACHN renal = system: ACHN renal
CAKI-1 renal = system: CAKI-1 renal
CCRF-CEM leukemia = system: CCRF-CEM leukemia
MOLT-4 leukemia = system: MOLT-4 leukemia
SR leukemia = system: SR leukemia
RPMI-8226 leukemia = system: RPMI-8226 leukemia
OVCAR-8 ovarian = system: OVCAR-8 ovarian
OVCAR-5 ovarian = system: OVCAR-5 ovarian
OVCAR-4 ovarian = system: OVCAR-4 ovarian
SK-OV-3 ovarian = system: SK-OV-3 ovarian
IGROV1 ovarian = system: IGROV1 ovarian
OVCAR-3 ovarian = system: OVCAR-3 ovarian
HS 578T breast = system: HS 578T breast
NCI/ADR-RES ovarian = system: NCI/ADR-RES ovarian
A498 renal = system: A498 renal
TK-10 renal = system: TK-10 renal

Row | Compound | growth (SK-MEL-2 melanoma) | growth (EKVX NSCLC) | growth (SN12C renal) | growth (UO-31 renal) | growth (ACHN renal) | growth (CAKI-1 renal) | growth (CCRF-CEM leukemia) | growth (MOLT-4 leukemia) | growth (SR leukemia) | growth (RPMI-8226 leukemia) | growth (OVCAR-8 ovarian) | growth (OVCAR-5 ovarian) | growth (OVCAR-4 ovarian) | growth (SK-OV-3 ovarian) | growth (IGROV1 ovarian) | growth (OVCAR-3 ovarian) | growth (HS 578T breast) | growth (NCI/ADR-RES ovarian) | growth (A498 renal) | growth (TK-10 renal)
1 | Cn1ccnc1C(=O)/C=C/c1ccc(CC(=O)Nc2ccc(F)cc2)cc1 | 102% | 57.9% | 23.9% | 37.2% | 69.3% | 38.1% | 6.85% (active) | 20.6% | 14.4% | 1.1% (active) | 12.7% | 65.5% | 30.3% | 85.4% | 39.3% | 6.19% (active) | 57.7% | 21.7% |  | 
2 | COc1cc(/C=C\c2cc(/C=C\c3ccc(O)c(OC)c3)n(C(=O)COc3ccccc3)n2)ccc1O | -18.7% (active) | 28.1% | 15.7% | 0.475% (active) | 18% | 24.2% | 6.79% (active) |  |  |  | 3.26% (active) | 22.1% | 25.6% | -28.6% (active) | 8.43% (active) | -4.46% (active) | 22.5% | 20.4% | 11.2% | 
3 | O=c1c2c(c(=O)n1O)c1c3ccc[nH]c3nc1c1nc3[nH]cccc3c12 | 99.4% | 93.4% | 80.5% | 91% | 88.3% | 68.9% | 28.5% | 43.7% | 32.2% |  | 67.1% | 103% | 78.7% | 89.2% |  | 98.3% | 83.3% | 89.6% | 94.5% | 
4 | COc1cc(CC(=O)c2ccc(O)c(OC)c2)ccc1O | 106% | 111% | 94.2% | 87.5% | 102% | 98.8% | 94.2% | 80% | 90.1% | 97.9% | 97.9% | 97.9% | 103% | 99.7% | 111% | 105% | 98.5% | 100% |  | 
5 | C=C1C(=O)O[C@H]2[C@H]1CC/C(COC(=O)NCc1c[nH]c3ccc(Cl)cc13)=C\CC[C@@]1(C)O[C@@H]21 | -6.51% (active) | -22.4% (active) | -60.1% (active) | -99.6% (active) | -98% (active) | -96.4% (active) | -11.1% (active) | 3.46% (active) | 7.4% (active) | -35.5% (active) | -59.2% (active) | -27.7% (active) | -54.7% (active) | 90.5% | -65.8% (active) | -87.2% (active) | 25.3% | 48.1% |  | 
6 | COc1cc(-c2n/c(=C\c3c(O)[nH]c4ccc(Cl)cc34)cc3c2=Nc2ccccc2-3)ccc1F | 67.8% | 51.6% | 3.41% (active) | -61.4% (active) | -41.8% (active) | 62.9% |  |  | 7.25% (active) |  | -50.7% (active) | 74% | -56.9% (active) | -14.7% (active) | -18% (active) | -14.6% (active) | 14.8% | 47% | 96.2% | 
7 | COc1ccc(/C=C/c2nc(Nc3cccc(NC(C)=O)c3)c3ccccc3n2)cc1 | 91.9% | 94.3% | 89.1% | 68.3% | 78.3% | 67.4% | 82.5% |  | 64.7% | 89.3% | 84.5% | 86.8% | 104% | 99.5% | 99.7% | 97.7% | 89.1% | 90% | 9.66% (active) | 
8 | O=C1/C=C/[C@@H](O)[C@@H]2C[C@@H](O)C[C@H]2/C=C/CCC[C@H](CCc2cccc3ccccc23)O1 | -9.52% (active) | 13.3% | 5.88% (active) | 4.61% (active) | 6.35% (active) | -17.9% (active) | 7.69% (active) | -36.2% (active) |  | 22% | 17.7% | 24.6% | 14.4% | 18.1% | 5.72% (active) | -48.1% (active) | 39.5% | 2.01% (active) | -35.6% (active) | 
9 | COc1ccc(CNCCN2C(=O)c3ccc4c5c(ccc(c35)C2=O)C(=O)N(CCNCc2ccc(OC)c(OC)c2OC)C4=O)c(OC)c1OC | -62.9% (active) | -28.3% (active) | -77.3% (active) | -19.6% (active) | -51.1% (active) | -12.3% (active) | -14.8% (active) | -35.2% (active) | -23.2% (active) | -25% (active) | -9.78% (active) | -60.1% (active) | -94.1% (active) | 58% | -29.9% (active) | -42.8% (active) | -34.6% (active) | -3.82% (active) |  | 
10 | CC(=O)CCC(=O)OCc1cc(=O)c(O)co1 | 113% | 109% | 104% | 97.1% | 101% | 102% | 98% | 102% | 86.4% | 107% | 108% | 93.5% | 112% | 128% | 98.6% | 106% | 103% | 98.3% |  | 
11 | C[C@H]1[C@H]2[C@H]3CC[C@@H]4[C@@]5(C)CC[C@H](O)C(C)(C)[C@@H]5CC[C@@]4(C)[C@]3(C)CC[C@]23CO[C@]1(C)[C@@H](C(=O)/C=C\c1ccco1)C3 | 9.51% (active) | 105% | 101% | 77% | 44.3% | 55.8% | 101% |  |  | 106% | 99.3% | 102% | 111% | 103% | 108% | 103% | 95.8% |  | 96.2% | 
12 | N#CC1C(C#N)C(C(=O)c2ccc(Br)cc2)N2c3ccccc3C=CC12 (stereo not given) | 104% | 63.9% | 76.1% | 48% | 89.4% | 50.7% | 84.9% | 92.7% | 34.9% | 94.1% | 90.9% | 55.2% | 43.7% | 79.4% | 39.7% | 75.5% | 77.6% | 64.1% | 67.7% | 
13 | S=c1cc(S)c2cc(Br)ccc2[nH]1 | 93.9% | 105% | 98.8% | 86.8% | 90.4% | 101% | 100% | 98.7% | 94.1% | 96.7% | 91.5% | 114% | 92.6% | 98.6% | 89.5% | 100% | 109% | 101% |  | 
14 | COc1cc2nc(-c3ccc(Cl)cc3)cc(OCCCN3CCC(O)CC3)c2cc1OC | 75.8% | 56.7% | 36.6% | 51.3% | 35.1% | -5.22% (active) | 57.5% | 44.1% | 15.9% | 23.2% | 42.9% | 45.8% | 68.7% | 74.3% | 33.2% | 71.7% | 66.9% | 44.6% |  | 
15 | O=C(CNCCN1CCOCC1)N1c2cccc3cccc(c23)N(C(=O)CNCCN2CCOCC2)C1c1cn(-c2ccccc2)nc1-c1cccc([N+](=O)[O-])c1 | 96.5% | 84.6% | 79.4% | 65.1% | 88.7% | 66% | 17.5% | 48.5% | -19.4% (active) | 44.8% | 88.3% | 107% |  | 109% | 74.3% | 93.6% | 69.1% | 87.7% | 84.5% | 
16 | CCCCCCNC(=O)Oc1ccc(/C(=C(\C)c2ccccc2)c2ccc(OCCCN(C)C)cc2)cc1 |  | 91.1% | 80.7% | 57.8% | 97.9% | 94.8% | 77.6% | 62.6% | 2.09% (active) | 81.6% | 86.9% | 85.5% | 86.9% | 95.6% | 80.4% | 89.7% | 74% | 81% |  | 91.2%
17 | CC(=O)N1N=C(c2ccc(-n3ccc(C(F)(F)F)n3)c(F)c2)CC1c1ccc[nH]1 (stereo not given) |  | 102% | 102% | 92.7% | 109% | 95.4% | 93.7% | 85.6% | 92.8% | 80.8% | 98.9% | 105% | 102% | 118% | 112% | 107% | 106% | 104% |  | 108%
